From PubChem BioAssay
This is a sample that favours compounds with a hit; in the whole collection about 11% have one here.
HTT ATP protect = qHTS Multiplex Assay to Identify Dual Action Probes in a Cell Model of Huntington: Cytoprotection (ATP); PC12 HTT-Q103 induced, cytoprotection, ATP luminescence, 40 h; Potency, µM (highest dose often 56.4 µM), usual class: activators; 0.14% of 230,000 active; also: nearly all actives have a fitted effect of over 45% in size
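ATP quantification (ATPlite) reports survival of PC12 cells in which tebufenozide, 100 nM final, switches on Htt exon 1 with 103 glutamines linked to GFP; compounds are titrated.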
PNC inhibitor = High Content Assay for Compounds that inhibit the Assembly of the Perinucleolar Compartment; AID 2417, 2010; 3.1% of 140,000 active; activity change (PNC), negative = inhibition, % at 10 µM; PC3M PTB-GFP, PNC prevalence imaging, 16 h; active compounds read low;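 active = readout at or below -70, meaning at least 70% loss of cells showing the perinucleolar compartment, a nuclear body marking cancer cells; inconclusive = readout between -30 and a set limit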
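PC3M cells stably expressing PTB-GFP, 750–1000 cells/well, treated 16 h at 37 °C with compound (23 nl of library stock), in duplicate. After paraformaldehyde fixation and Hoechst stain, imaged at 20x; PNC prevalence scored by image analysis.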
HttQ103 aggreg = qHTS Multiplex Assay to Identify Dual Action Probes in a Cell Model of Huntington: Aggregate Formation (GFP). PC12 HttQ103-GFP aggregates, Acumen cytometry, 40 h. Potency, µM (top dose mostly 46.1 µM), usual class: inhibitors. 1.1% of 220,000 active; also: nearly all actives have a fitted effect of over 60% in size
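PC12 cells with ecdysone-inducible HTT exon1 Q103-GFP, induced by 100 nM tebufenozide, given compounds in a concentration series. GFP aggregates (1–25 um, 6 SD above background) counted in lysates by laser-scanning cytometry, 488 nm excitation.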
ALDH1A1 inh = qHTS Assay for Inhibitors of Aldehyde Dehydrogenase 1 (ALDH1A1); Aldehyde dehydrogenase 1A1 (Homo sapiens), P00352; Purified ALDH1A1, NADH fluorescence, propionaldehyde substrate; Potency, µM (series often up to 75.3 µM), usual class: inhibitors; 7.3% of 220,000 active; AID 1030, 2008; active = well fitted inhibition curve with a large enough effect, not every such curve was filed as active; inconclusive = small, poorly fitted or top-dose-only effect, or another doubt; inactive = no such curve, though single readings can be large or run the other way
HPGD inh = qHTS Assay for Inhibitors of HPGD (15-Hydroxyprostaglandin Dehydrogenase); purified HPGD, NADH fluorescence kinetic, PGE2 substrate; Potency, µM, actives largely listed as inhibitors; 4.3% of 150,000 active; AID 894, 2007; active = well fitted inhibition curve with a large enough effect, not every such curve was filed as active; inconclusive = small, poorly fitted or top-dose-only effect, or another doubt; inactive = no such curve, though single readings can be large or run the other way
Target sequence (P15428 whole entry, looked up): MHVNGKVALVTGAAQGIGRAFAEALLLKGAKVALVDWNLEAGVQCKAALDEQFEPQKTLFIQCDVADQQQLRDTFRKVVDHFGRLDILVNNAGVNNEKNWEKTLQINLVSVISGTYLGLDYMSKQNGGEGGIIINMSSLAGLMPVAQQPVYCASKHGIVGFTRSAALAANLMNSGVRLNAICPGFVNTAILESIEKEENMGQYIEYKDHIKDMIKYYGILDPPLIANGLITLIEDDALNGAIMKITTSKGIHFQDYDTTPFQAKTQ
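NADH formation kinetics: reaction with 30 uM PGE2 and 1 mM NAD+ (final), 20 nM enzyme, Tris-HCl pH 8 with Tween 20, after 15 min compound preincubation at room temperature. Fluorescence change, last versus first of five reads.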
RGS12 GoLoco inh = qHTS Assay for Inhibitors of RGS12 GoLoco Motif Activity (Red Fluorophore). 0.44% of 230,000 active. AID 880, 2007. Gai1:RGS12 GoLoco peptide FP, rhodamine, 10 min. Potency, µM (series often up to 61.6 µM), usual class: inhibitors; active = well fitted inhibition curve with a large enough effect, not every such curve was filed as active; inactive = no such curve, though single readings can be large or run the other way; also: nearly all actives have a fitted effect of over 30% in size
Target sequence (P63096 whole entry, looked up): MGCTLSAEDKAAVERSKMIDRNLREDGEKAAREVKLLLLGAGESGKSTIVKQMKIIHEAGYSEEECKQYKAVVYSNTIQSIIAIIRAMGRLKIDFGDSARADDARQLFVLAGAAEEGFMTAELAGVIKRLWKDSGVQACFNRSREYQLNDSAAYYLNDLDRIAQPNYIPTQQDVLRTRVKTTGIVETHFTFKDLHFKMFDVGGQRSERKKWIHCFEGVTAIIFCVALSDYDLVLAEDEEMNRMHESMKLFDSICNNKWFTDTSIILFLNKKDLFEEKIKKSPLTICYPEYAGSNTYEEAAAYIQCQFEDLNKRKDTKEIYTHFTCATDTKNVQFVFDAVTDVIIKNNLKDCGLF
A number is an active result; i = inactive; ? = inconclusive; nt = no result shown; ! = repeats disagree; [ ] = dose if it differs, or a comment. Unless noted, calls follow the shape of the dose curve; as a rule, active = well fitted curve in the direction sought with a large enough effect; inconclusive = small, poorly fitted or top-dose-only effect, or another doubt; inactive = no such curve, though single readings can be large; an effect the other way counts as inactive or inconclusive.

SMILES	HTT ATP protect	PNC inhibitor	HttQ103 aggreg	ALDH1A1 inh	HPGD inh	RGS12 GoLoco inh
O=C(Nc1ccc(S(=O)(=O)N2CCc3ccccc32)cc1)c1ccco1	i[10 µM]	i	?	25µM	i	i
CCOC(=O)OCC1OC(C#Cc2ccc(C)cc2C)C=CC1OC(=O)OCC (stereo not given)	i[10 µM]	nt	nt	i[13.5 µM]	nt	nt
Cc1cccc(C(=O)NC(=S)Nc2ccc(S(=O)(=O)N(C)c3ccccc3)cc2)c1	i	i	i	20µM	i	i
N#CC(C#N)=Cc1ccc(OCC(=O)N2CCOCC2)cc1	i	nt	i	8.9µM	nt	i
Cc1cccc(Cn2cnc3c(nnn3Cc3ccc(Cl)cc3)c2=O)c1	i	i	i	i	12.6µM	i
Cc1ccc(-c2n[nH]c(=S)n2/N=C/c2cccs2)cc1	i[10 µM]	i	i	?	13µM	i
COc1cccc(CNc2ccc(C)c(Cl)c2)c1	i	nt	i	i	nt	i
CC(=O)C1=C(O)C(=O)N(c2ccc(Br)cn2)C1c1ccc(F)cc1 (stereo not given)	i	nt	i	?	nt	i
O=Cc1ccc2noc(-c3ccc(Cl)cc3)c2c1	i	i	i	22µM	i	i
C=CCn1c(NCCc2ccccc2)nc2c1c(=O)n(C)c(=O)n2C	i[10 µM]	?	11.2µM	i	i	i
CCNc1ncc2nc(-c3ccccc3)c(=O)n(Cc3cccc(OC)c3)c2n1	?	nt	nt	?	nt	i
O=C(Nc1ccccn1)c1ccc(Cl)c([N+](=O)[O-])c1	i[10 µM]	nt	i[9.22 µM]	i	nt	i
O=C(Nc1ccc(-c2nnc3n2CCCCC3)cc1)c1cnccn1	i	i	i	i	10µM	i
O=C(CN1CCN(Cc2ccccc2)CC1)Nc1ccccc1-c1ccccc1	i[10 µM]	nt	i[9.22 µM]	11µM	nt	i
O=C(/C=C/c1ccco1)NC1CCCC1	i	nt	i	22µM	nt	i
CCCCCCC(O)C/C=C/CCCCCCCC(=O)O (stereo not given)	i	nt	i	nt	nt	nt
COCCNC(=O)CSCc1nc(-c2ccc(SC)cc2)oc1C	i	-88.6	i	?	?	i
COc1ccc(C(=O)OC(C)C(=O)Nc2cc(C(F)(F)F)ccc2Cl)c(OC)c1OC (stereo not given)	i[10 µM]	i	i	i	25.1µM	i
COc1cc2[nH]c(=S)n(Cc3ccccc3)c(=O)c2cc1OC	i	nt	i	4.5µM	nt	i
Cc1nc(NC2CCCCC2)c2nc(-c3ccccc3)n(C(C)CN(C)C)c2n1 (stereo not given)	i	nt	nt	?	i	i
CCN(CC)CCCNC(=O)c1cc(Sc2nnc(C)s2)nc2ccccc12	i[10 µM]	?	?	i	28µM	i
NNC(=S)Nc1ccccc1Cl	i[10 µM]	nt	i	28µM	nt	i
Nc1ncnc2nn([C@H]3O[C@@H](CO)[C@@H](O)[C@H]3O)nc12	i[10 µM]	nt	nt	i[13.5 µM]	i	i[14.2 µM]
CCN1C(=O)/C(=C/c2ccc(N3CCCC3)cc2)NC1=S	i[10 µM]	i	i	13µM	i	i
CCN(CC)S(=O)(=O)c1ccc(S(=O)(=O)N(Cc2ccccn2)Cc2ccco2)cc1	i[10 µM]	?	?	1.78µM	i	i
SMILES	HTT ATP protect	PNC inhibitor	HttQ103 aggreg	ALDH1A1 inh	HPGD inh	RGS12 GoLoco inh
CCC(C)N1C(=O)S/C(=C/c2ccc(N3CCOCC3)cc2C)C1=O (stereo not given)	nt	i	i	10µM	i	i
CCOc1cc(/C=N/NC(=S)Nc2ccccc2C(F)(F)F)ccc1OCC(=O)N1CCOCC1	i[10 µM]	i	i	?	?	i
OCC(CO)(CBr)CBr	i	nt	nt	?	i	i
O=C(Nc1ccc(Br)cc1)N1CCCCCCC1	i	?	i	i	i	i
Cc1ccc([N+](=O)[O-])c(OCCN2CCC(Cc3ccccc3)CC2)c1	i[10 µM]	nt	i	32µM	nt	i
COCCn1c(C)cc(/C=C2/SC(=O)N(C(C)C(=O)OC)C2=O)c1C (stereo not given)	i[10 µM]	nt	i[9.22 µM]	nt	nt	i
CSc1ccc(/C=N/NC(=O)CN2CCN(Cc3ccccc3)CC2)cc1	i[10 µM]	i	i	?	nt	nt
Nc1nc(SCC(=O)Nc2ccccc2Sc2ccccc2)n[nH]1	i	-111.3	i	?	i	i
CCc1ccc2c(c1)C1(NN=C(c3ccc(C)cc3)S1)C(=O)N2 (stereo not given)	i[10 µM]	i	22µM	?	?	i
COc1ccc(NC(=S)Nc2cccc3cnccc23)cc1	nt	i	i	25µM	i	i
COc1ccc(-c2nnn(CC(=O)NCc3ccccc3)n2)cc1OC	i[10 µM]	-119	i	i	i	i
CCn1c(-c2ccc(C)cc2)n[nH]c1=S	i	i	i	i	i	i
O=C(Nc1cccc(Oc2c(F)c(F)c(F)c(F)c2F)c1)N1C[C@@H]2C[C@@H](C1)c1cccc(=O)n1C2	i	?	i	i	nt	i
CCCCCC(=O)N1CCN(CCN=CC2=C(O)CC(c3ccc(OC)c(OC)c3)CC2=O)CC1 (stereo not given)	i[0.074 µM]	?	i	22µM	i	i
CC1=C(C(=O)OCc2ccc3c(c2)OCO3)C(c2ccccc2OCc2ccccc2)NC(=O)N1 (stereo not given)	i	i	?	i	i	i
COc1ccc(Br)cc1/C(C)=N/NC1=NCCN1	i	i	?	i	i	i
CCOC(=O)Cn1nnc(-c2cccc(OC)c2)n1	i[10 µM]	?	i	i	i	i
Cc1cc(=O)n(-c2ccc(O)cc2)[nH]1	i	i	?	0.79µM	i	i
COc1ccc(N/C=C2/CCCCC2=O)cc1	20µM	i	i	11µM	25µM	i
COc1ccc(Cn2c(-c3ccc(C)cc3)c[n+]3ccccc23)cc1	i[1.9 µM]	i	8.91µM	i	i	i
COc1ccc(NC(=O)CSc2ccc(NC(C)=O)cc2)cc1S(=O)(=O)N1CCCCC1	i[10 µM]	?	i	i	i	i
